What all share (experiment): DAPPL (digital affinity profiling via proximity ligation, sequencing); 10 mM Tris-HCl pH 7.5, 50 mM NaCl, 1 mM DTT, 4% glycerol, room temperature, 30 min; GST-TFs on glutathione beads, 16-mer random dsDNA library, 0.1% formaldehyde crosslink after washing; high values mean tight binding
Holding throughout (settings): protein: recombinant; tags: N-terminal GST; dsDNA, one strand shown

The target in one test is T1, FLI1 (Homo sapiens, UniProt Q01543 1-452).
T1 sequence: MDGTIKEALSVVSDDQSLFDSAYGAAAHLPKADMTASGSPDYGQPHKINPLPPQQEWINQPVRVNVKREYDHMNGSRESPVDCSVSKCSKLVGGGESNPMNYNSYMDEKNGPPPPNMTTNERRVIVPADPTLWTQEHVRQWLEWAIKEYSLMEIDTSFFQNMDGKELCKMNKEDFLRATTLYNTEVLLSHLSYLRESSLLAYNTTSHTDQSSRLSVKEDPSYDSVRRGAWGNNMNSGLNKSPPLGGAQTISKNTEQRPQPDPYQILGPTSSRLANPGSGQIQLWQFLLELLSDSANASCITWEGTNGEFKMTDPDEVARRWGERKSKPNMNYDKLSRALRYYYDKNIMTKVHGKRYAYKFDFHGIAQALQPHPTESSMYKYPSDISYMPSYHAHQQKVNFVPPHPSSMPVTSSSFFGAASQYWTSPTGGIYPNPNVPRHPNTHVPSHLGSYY
Summed up:
(§1)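 GST fusions of human transcription factors were expressed in yeast and captured with glutathione beads. Once given DNA barcodes and pooled alongside a tag-only sample, they were incubated for 30 min at room temperature with 200 nmole of a random double-stranded 16-mer DNA library in Tris/NaCl/DTT/glycerol buffer, then washed, crosslinked (0.1% formaldehyde), proximity-ligated, PCR-amplified and sequenced on an Illumina NextSeq500. The binding signal of each hexamer is its read frequency for a factor divided by its frequency for the tag-only sample.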

For the next test, the target named is T2, ELK1 (Homo sapiens, UniProt P19419 1-428).
T2 sequence: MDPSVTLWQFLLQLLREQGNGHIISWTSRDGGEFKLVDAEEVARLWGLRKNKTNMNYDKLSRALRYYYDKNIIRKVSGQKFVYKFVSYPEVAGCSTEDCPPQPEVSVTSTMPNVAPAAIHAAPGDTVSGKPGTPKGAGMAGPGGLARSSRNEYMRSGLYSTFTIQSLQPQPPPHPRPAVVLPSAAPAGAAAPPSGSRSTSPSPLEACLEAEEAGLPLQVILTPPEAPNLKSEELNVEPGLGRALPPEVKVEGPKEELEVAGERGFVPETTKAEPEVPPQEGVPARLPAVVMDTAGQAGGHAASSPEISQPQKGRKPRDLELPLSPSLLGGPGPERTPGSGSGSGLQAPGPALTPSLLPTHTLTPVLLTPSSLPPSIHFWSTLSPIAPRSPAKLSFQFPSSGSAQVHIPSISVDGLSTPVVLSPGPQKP
Summed up: as §1

Another test has as its target T3, GABPA (Homo sapiens, UniProt Q06546 1-454).
T3 sequence: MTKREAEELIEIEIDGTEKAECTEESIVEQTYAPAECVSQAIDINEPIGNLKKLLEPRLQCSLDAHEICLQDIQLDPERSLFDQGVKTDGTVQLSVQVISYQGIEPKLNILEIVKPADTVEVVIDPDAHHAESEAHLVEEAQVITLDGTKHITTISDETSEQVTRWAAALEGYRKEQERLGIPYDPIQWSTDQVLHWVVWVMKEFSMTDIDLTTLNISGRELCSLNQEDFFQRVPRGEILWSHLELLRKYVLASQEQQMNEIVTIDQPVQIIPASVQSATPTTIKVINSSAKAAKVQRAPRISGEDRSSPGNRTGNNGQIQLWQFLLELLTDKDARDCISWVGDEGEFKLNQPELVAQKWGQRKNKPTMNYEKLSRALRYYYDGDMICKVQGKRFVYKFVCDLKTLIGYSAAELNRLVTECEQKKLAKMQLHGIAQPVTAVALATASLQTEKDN
The essentials:
as §1

The target in the next test is T4, ERG (Homo sapiens, UniProt P11308 1-479).
T4 sequence: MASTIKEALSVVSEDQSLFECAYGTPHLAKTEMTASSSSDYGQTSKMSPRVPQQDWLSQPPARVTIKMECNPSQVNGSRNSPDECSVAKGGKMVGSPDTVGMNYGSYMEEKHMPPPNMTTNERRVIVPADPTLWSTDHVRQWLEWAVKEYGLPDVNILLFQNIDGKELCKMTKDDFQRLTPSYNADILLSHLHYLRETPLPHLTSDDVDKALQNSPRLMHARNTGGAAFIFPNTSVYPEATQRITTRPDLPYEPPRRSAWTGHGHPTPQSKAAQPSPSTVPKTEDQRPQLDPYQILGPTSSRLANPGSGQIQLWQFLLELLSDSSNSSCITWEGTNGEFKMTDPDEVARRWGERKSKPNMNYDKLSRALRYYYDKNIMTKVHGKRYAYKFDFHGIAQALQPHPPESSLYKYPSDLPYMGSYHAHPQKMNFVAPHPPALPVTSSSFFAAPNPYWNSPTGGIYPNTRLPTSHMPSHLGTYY
Summed up:
as §1

In another test the target is ELF1 (Homo sapiens, UniProt P32519 1-619). The essentials: as §1
ELF1, sequence (P32519 whole entry): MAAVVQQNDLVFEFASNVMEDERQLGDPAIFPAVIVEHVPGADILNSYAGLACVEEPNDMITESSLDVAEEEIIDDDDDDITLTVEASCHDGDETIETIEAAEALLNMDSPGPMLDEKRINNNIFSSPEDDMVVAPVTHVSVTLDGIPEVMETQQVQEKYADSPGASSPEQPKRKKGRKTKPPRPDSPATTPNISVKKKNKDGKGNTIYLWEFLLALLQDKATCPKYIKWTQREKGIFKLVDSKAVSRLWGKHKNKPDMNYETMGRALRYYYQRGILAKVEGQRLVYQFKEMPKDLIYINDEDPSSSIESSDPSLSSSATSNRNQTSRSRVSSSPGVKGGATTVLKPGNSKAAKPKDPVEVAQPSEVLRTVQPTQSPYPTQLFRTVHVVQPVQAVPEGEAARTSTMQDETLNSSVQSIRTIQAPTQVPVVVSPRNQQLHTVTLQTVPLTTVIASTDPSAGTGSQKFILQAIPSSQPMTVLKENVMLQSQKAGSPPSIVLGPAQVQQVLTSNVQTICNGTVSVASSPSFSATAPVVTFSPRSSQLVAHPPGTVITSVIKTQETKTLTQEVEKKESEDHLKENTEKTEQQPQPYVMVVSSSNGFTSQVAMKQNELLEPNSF
The target in a further test is T5, EHF (Homo sapiens, UniProt Q9NZC4 1-300).
T5 sequence: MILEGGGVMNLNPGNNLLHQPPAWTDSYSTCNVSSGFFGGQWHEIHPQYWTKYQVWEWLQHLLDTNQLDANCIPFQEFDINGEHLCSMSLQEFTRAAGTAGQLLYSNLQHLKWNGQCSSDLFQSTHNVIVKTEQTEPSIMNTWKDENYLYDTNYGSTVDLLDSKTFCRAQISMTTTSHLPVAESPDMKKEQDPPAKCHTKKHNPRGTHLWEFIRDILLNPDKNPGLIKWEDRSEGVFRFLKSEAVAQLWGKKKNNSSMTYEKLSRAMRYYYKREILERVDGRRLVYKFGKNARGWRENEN
Summed up: as §1

The next test deals with SPI1 (Homo sapiens, UniProt P17947 1-270). Summed up:
as §1

The target of another test is SPIB (Homo sapiens, UniProt Q01892 1-262). Summed up:
as §1

The next test deals with T6, ELK3 (Homo sapiens, UniProt P41970 1-407).
T6 sequence: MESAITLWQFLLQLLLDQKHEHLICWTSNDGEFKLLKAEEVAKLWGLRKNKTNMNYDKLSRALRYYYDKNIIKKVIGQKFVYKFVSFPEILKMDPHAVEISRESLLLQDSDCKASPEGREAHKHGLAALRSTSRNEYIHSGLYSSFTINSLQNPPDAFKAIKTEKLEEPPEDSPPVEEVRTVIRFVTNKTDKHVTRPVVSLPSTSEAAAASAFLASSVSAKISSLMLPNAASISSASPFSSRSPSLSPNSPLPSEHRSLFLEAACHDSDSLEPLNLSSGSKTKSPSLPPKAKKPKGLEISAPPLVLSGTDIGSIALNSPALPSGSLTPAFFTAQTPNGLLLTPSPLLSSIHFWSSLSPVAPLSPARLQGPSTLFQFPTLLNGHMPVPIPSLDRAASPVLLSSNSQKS
Summed up: as §1

A further test deals with T7, FEV (Homo sapiens, UniProt Q99581 1-238).
T7 sequence: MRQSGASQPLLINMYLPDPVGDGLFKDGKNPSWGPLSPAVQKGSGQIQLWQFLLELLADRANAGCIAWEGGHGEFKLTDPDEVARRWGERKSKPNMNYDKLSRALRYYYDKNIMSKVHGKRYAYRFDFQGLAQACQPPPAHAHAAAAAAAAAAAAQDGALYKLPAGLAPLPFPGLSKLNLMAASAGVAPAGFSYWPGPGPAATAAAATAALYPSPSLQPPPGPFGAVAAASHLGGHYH
The essentials:
as §1

A further test concerns the target ETV5 (Homo sapiens, UniProt P41161 1-510). Summed up: as §1
Another test has as its target T8, SPIC (Homo sapiens, UniProt Q8N5J4 1-248).
T8 sequence: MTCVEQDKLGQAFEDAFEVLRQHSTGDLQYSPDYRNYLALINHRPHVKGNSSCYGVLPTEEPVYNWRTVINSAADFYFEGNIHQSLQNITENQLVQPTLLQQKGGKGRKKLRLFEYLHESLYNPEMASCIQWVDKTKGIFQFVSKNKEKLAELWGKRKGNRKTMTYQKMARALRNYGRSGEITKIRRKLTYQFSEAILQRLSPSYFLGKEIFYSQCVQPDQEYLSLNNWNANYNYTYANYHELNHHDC
Summed up: as §1

The next test has as its target ELF4 (Homo sapiens, UniProt Q99607 1-663). The essentials:
as §1

The target in a further test is T9, ELK4 (Homo sapiens, UniProt P28324-2 1-405).
T9 sequence: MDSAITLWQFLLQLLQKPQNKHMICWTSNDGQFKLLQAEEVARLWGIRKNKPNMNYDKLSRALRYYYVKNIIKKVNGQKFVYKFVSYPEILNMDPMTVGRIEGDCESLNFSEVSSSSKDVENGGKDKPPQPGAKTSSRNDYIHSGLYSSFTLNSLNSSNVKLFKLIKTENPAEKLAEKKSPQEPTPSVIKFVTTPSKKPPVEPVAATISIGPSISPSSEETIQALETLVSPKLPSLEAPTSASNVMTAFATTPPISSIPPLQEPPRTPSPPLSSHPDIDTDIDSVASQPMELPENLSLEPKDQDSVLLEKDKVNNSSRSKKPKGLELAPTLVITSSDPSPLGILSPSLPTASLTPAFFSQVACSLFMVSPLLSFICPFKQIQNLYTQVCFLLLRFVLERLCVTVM
The essentials:
as §1

For a further test, the target named is T10, ETV2 (Homo sapiens, UniProt O00321 1-342).
T10 sequence: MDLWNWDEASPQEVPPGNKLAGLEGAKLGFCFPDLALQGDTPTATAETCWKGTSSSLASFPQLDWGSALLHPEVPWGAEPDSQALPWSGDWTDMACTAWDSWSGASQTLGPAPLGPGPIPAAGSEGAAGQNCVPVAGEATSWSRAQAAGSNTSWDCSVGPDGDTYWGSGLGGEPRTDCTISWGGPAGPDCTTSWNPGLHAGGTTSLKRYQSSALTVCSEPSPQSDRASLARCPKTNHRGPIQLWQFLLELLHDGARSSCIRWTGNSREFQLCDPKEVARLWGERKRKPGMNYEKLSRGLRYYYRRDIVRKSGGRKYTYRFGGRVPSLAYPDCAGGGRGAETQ
Summed up:
as §1

For a further test, the target named is T11, ELF3 (Homo sapiens, UniProt P78545 1-371).
T11 sequence: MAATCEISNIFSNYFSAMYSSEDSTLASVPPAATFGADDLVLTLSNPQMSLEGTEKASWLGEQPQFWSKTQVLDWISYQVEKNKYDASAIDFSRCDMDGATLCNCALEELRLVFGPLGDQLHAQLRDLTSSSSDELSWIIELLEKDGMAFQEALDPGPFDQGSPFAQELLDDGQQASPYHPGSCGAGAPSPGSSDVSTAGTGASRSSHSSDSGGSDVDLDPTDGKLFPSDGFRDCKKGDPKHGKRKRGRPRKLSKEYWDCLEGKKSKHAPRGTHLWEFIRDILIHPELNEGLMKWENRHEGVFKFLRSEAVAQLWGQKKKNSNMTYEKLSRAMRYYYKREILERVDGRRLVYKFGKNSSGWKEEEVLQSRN
The essentials: as §1

A further test concerns the target ETV1 (Homo sapiens, UniProt P50549 1-477). The essentials: as §1

SPIB, sequence (Q01892 whole entry): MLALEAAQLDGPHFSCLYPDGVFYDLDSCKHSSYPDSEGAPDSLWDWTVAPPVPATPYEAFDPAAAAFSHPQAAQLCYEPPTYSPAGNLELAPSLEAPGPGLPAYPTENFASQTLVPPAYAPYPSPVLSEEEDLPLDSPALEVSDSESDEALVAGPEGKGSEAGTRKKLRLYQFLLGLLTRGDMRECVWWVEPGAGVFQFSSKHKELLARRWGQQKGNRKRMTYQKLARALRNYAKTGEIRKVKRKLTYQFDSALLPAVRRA
ETV1, sequence (P50549 whole entry): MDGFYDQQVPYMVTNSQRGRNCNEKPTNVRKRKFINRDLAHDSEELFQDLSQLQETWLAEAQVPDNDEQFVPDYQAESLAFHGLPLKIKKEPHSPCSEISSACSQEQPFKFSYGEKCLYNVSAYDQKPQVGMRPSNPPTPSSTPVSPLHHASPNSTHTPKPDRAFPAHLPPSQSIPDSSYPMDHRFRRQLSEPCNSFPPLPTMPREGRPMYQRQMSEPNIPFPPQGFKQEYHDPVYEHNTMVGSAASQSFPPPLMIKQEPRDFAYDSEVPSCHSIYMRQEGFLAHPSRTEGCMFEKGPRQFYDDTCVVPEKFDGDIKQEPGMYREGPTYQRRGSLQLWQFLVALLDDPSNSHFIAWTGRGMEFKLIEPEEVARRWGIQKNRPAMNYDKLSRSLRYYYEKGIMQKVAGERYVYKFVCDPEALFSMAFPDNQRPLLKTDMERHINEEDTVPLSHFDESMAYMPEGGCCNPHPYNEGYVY
ETV5, sequence (P41161 whole entry): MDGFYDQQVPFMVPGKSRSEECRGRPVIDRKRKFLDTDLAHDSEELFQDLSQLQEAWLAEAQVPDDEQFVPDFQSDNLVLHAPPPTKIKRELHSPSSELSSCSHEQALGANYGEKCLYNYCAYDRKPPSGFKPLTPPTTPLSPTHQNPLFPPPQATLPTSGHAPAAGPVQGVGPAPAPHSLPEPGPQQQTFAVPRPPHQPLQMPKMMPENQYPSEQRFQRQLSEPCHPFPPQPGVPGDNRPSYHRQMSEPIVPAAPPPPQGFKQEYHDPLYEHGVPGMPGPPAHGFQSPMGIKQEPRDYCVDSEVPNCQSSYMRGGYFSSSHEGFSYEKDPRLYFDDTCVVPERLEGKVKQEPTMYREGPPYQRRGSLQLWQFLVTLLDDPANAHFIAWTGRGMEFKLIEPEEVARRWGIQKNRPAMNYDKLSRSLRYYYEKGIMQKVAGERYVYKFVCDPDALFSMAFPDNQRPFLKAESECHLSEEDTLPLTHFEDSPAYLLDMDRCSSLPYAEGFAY
ELF4, sequence (Q99607 whole entry): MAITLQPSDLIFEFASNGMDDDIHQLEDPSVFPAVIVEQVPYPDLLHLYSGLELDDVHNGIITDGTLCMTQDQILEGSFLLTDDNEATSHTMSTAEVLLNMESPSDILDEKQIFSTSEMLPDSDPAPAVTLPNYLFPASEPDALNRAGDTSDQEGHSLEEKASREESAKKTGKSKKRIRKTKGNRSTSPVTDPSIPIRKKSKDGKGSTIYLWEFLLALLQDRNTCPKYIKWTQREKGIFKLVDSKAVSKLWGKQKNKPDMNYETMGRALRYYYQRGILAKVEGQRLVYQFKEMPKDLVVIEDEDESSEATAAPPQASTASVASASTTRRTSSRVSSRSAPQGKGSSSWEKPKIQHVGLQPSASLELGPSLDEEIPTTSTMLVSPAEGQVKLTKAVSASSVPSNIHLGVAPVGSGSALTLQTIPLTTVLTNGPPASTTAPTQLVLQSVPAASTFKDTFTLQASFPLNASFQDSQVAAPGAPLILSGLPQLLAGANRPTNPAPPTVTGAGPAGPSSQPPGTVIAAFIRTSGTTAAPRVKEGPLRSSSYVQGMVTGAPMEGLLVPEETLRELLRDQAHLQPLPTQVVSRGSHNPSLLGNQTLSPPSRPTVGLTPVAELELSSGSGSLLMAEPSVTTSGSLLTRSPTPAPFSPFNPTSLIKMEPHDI

As to GTACAA, the binding signal with FLI1 is 1.05 fold enrichment (6-mer frequency, TF over GST control); in the test with ELK1, 1.08 fold enrichment (6-mer frequency, TF over GST control); with GABPA it was 1.01 fold enrichment (6-mer frequency, TF over GST control); with ERG, 1.11 fold enrichment (6-mer frequency, TF over GST control); in the test with ELF1, 1.11 fold enrichment (6-mer frequency, TF over GST control); in the test with EHF it was 1.26 fold enrichment (6-mer frequency, TF over GST control). For the same sequence, the binding signal was 1.06 fold enrichment (6-mer frequency, TF over GST control) with SPI1; 1.04 fold enrichment (6-mer frequency, TF over GST control) in the test with SPIB; 1.02 fold enrichment (6-mer frequency, TF over GST control) with ELK3; 1.11 fold enrichment (6-mer frequency, TF over GST control) with FEV; 1.08 fold enrichment (6-mer frequency, TF over GST control) in the test with ETV5; 1.12 fold enrichment (6-mer frequency, TF over GST control) with SPIC. The binding signal with ELF4 is 1.09 fold enrichment (6-mer frequency, TF over GST control); in the test with ELK4 it was 1.18 fold enrichment (6-mer frequency, TF over GST control); with ETV2 it was 1.19 fold enrichment (6-mer frequency, TF over GST control); with ELF3 it was 1.08 fold enrichment (6-mer frequency, TF over GST control); in the test with ETV1 it was 1.09 fold enrichment (6-mer frequency, TF over GST control).
On to CTCACC, for which the binding signal with FLI1 was 1.26 fold enrichment (6-mer frequency, TF over GST control); with ELK1 it was 1.32 fold enrichment (6-mer frequency, TF over GST control); in the test with GABPA it was 1.32 fold enrichment (6-mer frequency, TF over GST control); with ERG, 1.13 fold enrichment (6-mer frequency, TF over GST control); in the test with ELF1 it was 1.2 fold enrichment (6-mer frequency, TF over GST control); with EHF, 1.24 fold enrichment (6-mer frequency, TF over GST control). The binding signal with SPI1 is 1.24 fold enrichment (6-mer frequency, TF over GST control); in the test with SPIB, 1.34 fold enrichment (6-mer frequency, TF over GST control); with ELK3, 1.3 fold enrichment (6-mer frequency, TF over GST control); with FEV it was 1.2 fold enrichment (6-mer frequency, TF over GST control); with ETV5 it was 1.16 fold enrichment (6-mer frequency, TF over GST control); with SPIC, 1.25 fold enrichment (6-mer frequency, TF over GST control). The binding signal in the test with ELF4 was 1.28 fold enrichment (6-mer frequency, TF over GST control); with ELK4, 1.2 fold enrichment (6-mer frequency, TF over GST control); with ETV2, 1.17 fold enrichment (6-mer frequency, TF over GST control); with ELF3 it was 1.33 fold enrichment (6-mer frequency, TF over GST control); with ETV1 it was 1.25 fold enrichment (6-mer frequency, TF over GST control).

The record behind these values is PMC7862700, “An all-to-all approach to the identification of sequence-specific readers for epigenetic DNA modifications on cytosine”.
